The values that follow come from PubChem BioAssay (NCI).

Holding throughout (assay): NCI-60 one-dose screen, 48 h (100 = growth as untreated, 0 = no growth, -100 = all killed)
What all share (details): 10 µM unless noted

Assay [1] relates to NCI-H23 lung.
Assay [2] deals with NCI-H226 lung.
The subject of assay [3] is NCI-H322M lung.
The subject of assay [4] is HOP-62 NSCLC.
Assay [5] relates to NCI-H460 lung.
Assay [6] has as its system HOP-92 NSCLC.
Assay [7] concerns NCI-H522 lung.
Assay [8] deals with A549/ATCC NSCLC.
In assay [9] the test system is 786-0 renal.
Assay [10] has as its system COLO 205 colon.
The subject of assay [11] is DU-145 prostate.
Assay [12] concerns K-562 leukemia.
Assay [13] relates to MALME-3M melanoma.
Assay [14] deals with MDA-MB-231 breast.
The test system of assay [15] is RXF 393 renal.
The subject of assay [16] is SF-268 CNS.
In assay [17] the test system is SF-295 CNS.
For assay [18], the system named is SF-539 CNS.
The test system of assay [19] is UACC-257 melanoma.
The test system of assay [20] is M14 melanoma.

Compounds without any hit were thinned out: in the full panel of roughly 83,000, 20% have a hit.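 Treatment: one concentration, 48 hours, 96-well format. Scoring: percent growth, with anything below 10 considered active.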 A number with no mark means an inactive call. Activity calls are given as the source filed them.

As for `CN1CCN(CC(=O)N(C)c2ccc(N=C(c3ccccc3)c3c(O)[nH]c4ccc([N+](=O)[O-])cc34)cc2)CC1`, the growth in assay [1] was 80.4%; in assay [2], 61.9%; in assay [3] it was 82.4%; in assay [4], 85.1%; in assay [5] it was 54.5%; in assay [6], 87.9%. In addition, the growth in assay [7] was 86.8%; in assay [8] it was 46.7%; in assay [9], 44.3%; in assay [10] it was 28.6%; in assay [11], 51.3%; in [12] it was 5.2% (active). In addition, the growth was 84% in assay [13]; 63.5% in assay [14]; 28.2% in assay [15]; 74.3% in assay [16]; 53.9% in assay [17]; 36.1% in [18]. The figures for the growth in assay [19] and in assay [20] were 103% and 36.3%, respectively.
Take `Cc1[nH]c(C2CC(c3ccc(C(F)(F)F)c(F)c3)=NN2C)c(C)c1C(=O)NCC(F)(F)F` (stereo not given): the growth in assay [1] is 95.4%; in assay [2], 93.3%; in assay [3] it was 92.7%; in assay [4] it was 106%; in [5] it was 101%; in assay [6], 114%. The growth in assay [7] is 88.9%; in assay [8] it was 95.5%; in [9], 109%; in assay [10] it was 114%; in assay [11], 96.3%; in assay [12] it was 85.6%. Besides, the growth in assay [13] was 93.8%; in [14], 85.4%; in assay [15], 93.7%; in assay [16], 92.4%; in assay [17], 94.9%; in [18], 96.7%. The growth in [19] is 97.9%; in assay [20], 115%.
On to `N#CSCc1cc(Cl)c(CSC#N)cc1Cl`, for which the growth in assay [1] is 72.8%; in assay [2], 73.3%; in assay [3], 112%; in assay [4] it was 113%; in [5], 74.6%; in assay [6], 11.8%. For the same compound, the growth in assay [7] is 22.5%; in assay [8], 120%; in assay [9], 71.4%; in assay [10], 61.6%; in [11], 59.7%; in [12], 29.2%. Further, the growth was 58% in assay [13]; 57.6% in [14]; 34.3% in assay [15]; 63.3% in assay [16]; 97.5% in [17]; 45.7% in assay [18]. For the same compound, the values for the growth in assay [19] and in assay [20] were 103% and 27.4%, respectively.
With `Nc1ccc(Cl)c2c(=O)c3ccccc3[nH]c12`, the growth in assay [1] was 71.3%; in [2], 77%; in [3] it was 99.8%; in assay [4], 105%; in assay [5] it was 91.2%; in [6], 99.4%. Also, the growth was 69.8% in assay [7]; 80% in assay [8]; 77.4% in assay [9]; 90.7% in assay [10]; 94.1% in assay [11]; 83.5% in assay [12]. For the same compound, the growth in assay [13] was 109%; in assay [14] it was 91.5%; in [15], 80.4%; in assay [16], 92.9%; in assay [17], 76.4%; in assay [18] it was 83.5%. Moreover, the growth in assay [19] is 74.7%; in [20] it was 91.1%.
For the compound `Cc1c(CC(=O)Nc2ccccc2)nnn1-c1ccccc1`, the growth in assay [1] was 100%; in [2] it was 109%; in [3], 105%; in assay [4], 108%; in assay [5], 106%; in assay [6], 108%. Also, the growth in [7] was 93.4%; in assay [8] it was 107%; in assay [9], 107%; in [10], 112%; in assay [11], 115%; in assay [12], 101%. Besides, the growth in [13] is 106%; in assay [14], 118%; in [15], 120%; in assay [16], 104%; in [17] it was 109%; in assay [18] it was 100%. Besides, the results for the growth in assay [19] and in [20] were 104% and 108%, respectively.
In the case of `C#CC#CC#CC#CC#CC#CC#CC#CC[C@@H]1OC[C@H](COC(=O)O[C@@H](C(=O)O[C@H]2C[C@@]3(O)[C@@H](OC(=O)c4ccccc4)[C@@H]4[C@]5(OC(C)=O)CO[C@@H]5C[C@H](O)[C@@]4(C)C(=O)[C@H](OC(C)=O)C(=C2C)C3(C)C)[C@@H](NC(=O)c2ccccc2)c2ccccc2)O1`, the growth is 34.5% in assay [1]; 57.6% in assay [2]; 35.9% in assay [3]; 55% in assay [4]; 10.6% in [5]; 63.7% in [6]. Also, the growth in assay [7] was 48.6%; in assay [8], 36.7%; in assay [9] it was 72.9%; in [10], 18.7%; in assay [11] it was 24.4%; in assay [12] it was 15.8%. For the same compound, the growth in [13] was 43.7%; in [14], 45.3%; in assay [15] it was 22.7%; in assay [16] it was 51.7%; in assay [17], 25.3%; in [18], 30.2%. The growth in assay [19] is 55.7%; in assay [20], 18.6%.
`COc1cc(C(=O)c2c(-c3ccccc3)oc3ccccc23)cc(OC)c1O`: the growth in assay [1] was 43.2%; in assay [2], 52.8%; in assay [3] it was 53.4%; in [4], 38.2%; in [5] it was 13.9%; in assay [6], 55.4%. For the same compound, the growth is 40.2% in [7]; 47.3% in assay [8]; 35.6% in assay [9]; 123% in assay [10]; 26% in assay [11]; 17.4% in assay [12]. The growth is 48.5% in assay [13]; 59.7% in assay [14]; -2.49% (active) in assay [15]; 59.9% in assay [16]; 14.3% in [17]; 8.35% (active) in assay [18]. Besides, the figures for the growth in assay [19] and in assay [20] were 73.2% and 16.6%, respectively.
With `Nc1nc(N)c2c(n1)NC(c1cccc(Nc3ccnc4cc(C(F)(F)F)ccc34)c1)CC(c1ccc(Cl)cc1)=N2` (stereo not given), the growth in [1] was 64.7%; in assay [2], 82.7%; in [3], 89.3%; in assay [4] it was 52%; in assay [5], 20.4%; in [6], 34.5%. The growth in assay [7] is 32.6%; in [8] it was 40.8%; in assay [9], 68.9%; in assay [10] it was 29.5%; in assay [11], 69.5%; in assay [12] it was 10.5%. The growth in assay [13] is 50.8%; in assay [14], 54.4%; in assay [15], 37.6%; in [16], 55.2%; in [17], 48.4%; in assay [18] it was 80.8%. Also, the growth in [19] was 87.3%; in assay [20], 29.7%.
With `Nc1nc(=O)n([C@H]2CC=C(CO)O2)cc1F`, the growth was 98.5% in [1]; 99.6% in assay [2]; 95.9% in assay [3]; 99.1% in assay [4]; 98.4% in assay [5]; 101% in assay [6]. The growth is 80.7% in [7]; 89.7% in assay [8]; 102% in assay [9]; 107% in assay [10]; 107% in assay [11]; 96.5% in assay [12]. Also, the growth in assay [13] was 97.9%; in assay [14] it was 101%; in assay [15], 99.3%; in [16], 99.3%; in [17], 102%; in [18] it was 107%. The figures for the growth in assay [19] and in assay [20] were 95.4% and 105%, respectively.
In the case of `C#Cc1cccc(Nc2nc(Cl)nc3cc(NC(=O)CCl)ccc23)c1`, the growth in assay [1] is -73.9% (active); in [2] it was -49.4% (active); in [3], -73.1% (active); in [4], -77% (active); in assay [5] it was -58.9% (active); in assay [6], -82.7% (active). The growth was -69.1% (active) in assay [7]; 13.1% in assay [8]; -83.6% (active) in [9]; -70.5% (active) in [10]; -93.5% (active) in [11]; -36.2% (active) in [12]. Further, the growth in assay [13] was -83.3% (active); in [14] it was -73% (active); in assay [15], -94.2% (active); in assay [16], -52.2% (active); in assay [17] it was -86.9% (active); in [18], -96.5% (active). Moreover, the growth is -53.9% (active) in [19] and -52.2% (active) in assay [20].
Take `COc1cccc(/C=C/C(=O)/C=C(/C=C/c2cccc(OC)c2OC)OB(F)F)c1OC`: the growth in [1] is 44.2%; in assay [2], 107%; in assay [3], 92.5%; in assay [4] it was 80.3%; in assay [5] it was 90.7%; in assay [6] it was 103%. The growth was 17.4% in assay [7]; 88.7% in [8]; 45.1% in assay [9]; 32.9% in assay [10]; 55.7% in assay [11]; 32.9% in assay [12]. The growth in assay [13] is 32%; in [14], 60.3%; in assay [15], 102%; in [16] it was 95.3%; in [17], 103%; in assay [18], 57.7%. Moreover, the growth in assay [19] is 28.6%; in assay [20] it was 61.7%.
For the compound `CCN(CC)CCOc1ccc(/C(=C(\C)Cc2ccc(OC)cc2)c2ccc(O)cc2)cc1`, the growth in [1] was 59.2%; in assay [2], 74.6%; in [3], 54.5%; in assay [4], 25.8%; in assay [5] it was -36.4% (active); in assay [6] it was 2.96% (active). The growth in [7] is -9.94% (active); in assay [8] it was 19.4%; in [9], -37.1% (active); in assay [10], -72.1% (active); in assay [11], 53.4%; in assay [12], -56.7% (active). The growth in assay [13] is -76.7% (active); in assay [14] it was 24%; in assay [15], 6.99% (active); in assay [16], 47.9%; in assay [17], -25.3% (active); in [18], -50.8% (active). Further, the growth is -62.9% (active) in [19] and -77.3% (active) in [20].
Consider `N#Cc1nn(-c2ccccn2)c(N)c1C#N`, for which the growth in assay [1] is 105%; in assay [2], 106%; in assay [3] it was 107%; in assay [4], 97.1%; in assay [5], 106%; in assay [6] it was 101%. The growth in [7] was 67.4%; in [8], 97.5%; in assay [9] it was 98%; in assay [10], 106%; in assay [11], 104%; in assay [12] it was 94%. Also, the growth in [13] is 103%; in [14] it was 109%; in [15], 127%; in [16], 97.2%; in assay [17] it was 96.2%; in [18] it was 97.2%. Besides, the growth in assay [19] is 103%; in assay [20], 102%.
On to `C#C[C@]1(O)CC[C@H]2[C@@H]3CC=C4c5sc(-c6cccc(C)c6)nc5CC[C@]4(C)[C@H]3CC[C@@]21C`, for which the growth in assay [1] is 73%; in [2], 91.1%; in [3], 66.1%; in assay [4], 83.4%; in [5] it was 76.6%; in assay [6], 49.6%. Moreover, the growth was 70% in assay [7]; 75.4% in [8]; 32.8% in assay [9]; 107% in assay [10]; 78.5% in assay [11]; 0.702% (active) in assay [12]. The growth in assay [13] is 83%; in assay [14] it was 59.8%; in assay [15], 11.7%; in [16], 60.8%; in assay [17], 58.5%; in [18] it was 15.9%. Further, the growth in [19] was 58.5%; in assay [20], 58.7%.
